# According to the supplement of paper PMC8728848:
# Many of the other results were omitted from the sample, so the strongest signals are more common in it than they were.
# B1: AAA (Anguilla anguilla), Q7SIC1 (protein)
# chain: VIPEGYTQENVAVRGKATQSAQLRGEHAANSEASNAIDGNRDSNFYHGSCTHSSGQANPWWRVDLLQVYTITSVTITNRGDCCGERISGAEINIGQHLASNGVNNPECSVIGSMATGETKTFHCPAPMIGRYVVTYLPTSESLHLCEVEVNVDKPAAA
# Columns and labels:
# Assay in all cases: glycan array binding signal (z-score within array); higher = stronger binding
# Conditions in all cases: glycan notation: IUPAC condensed, linker removed
# [1] = target: Fuc(a1-2)Gal(b1-3)GalNAc(a1-3)[Fuc(a1-2)]Gal(b1-4)Glc
# In short: (§1)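 The binding signal is a Z-score computed within each array and averaged over linkers. Arrays of the same protein sequence at different concentrations or buffers were also averaged together. Data originate from 3228 arrays in the Consortium for Functional Glycomics database, kept only where the protein sequence was available.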
# [2] = target: Fuc(a1-2)Gal(b1-3)GalNAc(b1-4)[Neu5Ac(a2-3)]Gal(b1-4)Glc
# In short: as §1
# [3] = target: Fuc(a1-2)Gal(b1-3)GlcNAc(b1-3)Gal(b1-4)Glc
# In short: as §1
# [4] = target: Fuc(a1-2)Gal(b1-4)GlcNAc(b1-3)[Fuc(a1-2)Gal(b1-4)GlcNAc(b1-6)]GalNAc
# In short: as §1
# [5] = target: Fuc(a1-2)Gal(b1-4)GlcNAc(b1-6)GalNAc
# In short: as §1
# [6] = target: Fuc(a1-2)Gal(b1-4)[Fuc(a1-3)]GalNAc(b1-3)Gal(b1-4)[Fuc(a1-3)]GlcNAc
# In short: as §1
# Fuc(a1-2)GlcNAc = target: Fuc(a1-2)GlcNAc
# In short: as §1
# [7] = target: Fuc(a1-2)[Gal(a1-3)]Gal(b1-3)GlcNAc
# In short: as §1
# [8] = target: Fuc(a1-2)[Gal(a1-3)]Gal(b1-4)Glc
# In short: as §1
# Gal(a1-3)Gal(b1-4)GlcNAc = target: Gal(a1-3)Gal(b1-4)GlcNAc
# In short: as §1
# Gal(a1-6)Glc = target: Gal(a1-6)Glc
# In short: as §1
# [9] = target: Gal(b1-3)GalNAc(a1-3)[Fuc(a1-2)]Gal(b1-4)Glc
# In short: as §1
# [10] = target: Gal(b1-3)GalNAc(b1-3)Gal(b1-4)Glc
# In short: as §1
# [11] = target: Gal(b1-3)[Fuc(a1-4)]GlcNAc(b1-3)Gal(b1-3)[Fuc(a1-4)]GlcNAc
# In short: as §1
# [12] = target: Gal(b1-3)[Fuc(a1-4)]GlcNAc(b1-6)GalNAc
# In short: as §1
# [13] = target: Gal(b1-4)GlcNAc(b1-2)Man(a1-3)[GlcNAc(b1-4)][Gal(b1-4)GlcNAc(b1-2)Man(a1-6)]Man(b1-4)GlcNAc(b1-4)GlcNAc
# In short: as §1
# [14] = target: Gal(b1-4)GlcNAc(b1-2)Man(a1-6)Man(b1-4)GlcNAc(b1-4)GlcNAc
# In short: as §1
# [15] = target: Gal(b1-4)GlcNAc(b1-3)Gal(b1-4)GlcNAc(b1-3)Gal(b1-4)GlcNAc(b1-3)Gal(b1-4)GlcNAc(b1-3)Gal(b1-4)GlcNAc(b1-2)Man(a1-3)[Gal(b1-4)GlcNAc(b1-3)Gal(b1-4)GlcNAc(b1-3)Gal(b1-4)GlcNAc(b1-3)Gal(b1-4)GlcNAc(b1-3)Gal(b1-4)GlcNAc(b1-2)Man(a1-6)]Man(b1-4)GlcNAc(b1-4)[Fuc(a1-6)]GlcNAc
# In short: as §1
# [16] = target: Gal(b1-4)GlcNAc(b1-3)Gal(b1-4)GlcNAc(b1-3)[Gal(b1-4)GlcNAc(b1-3)Gal(b1-4)GlcNAc(b1-6)]GalNAc
# In short: as §1
# Gal3S(b1-4)Glc = target: Gal3S(b1-4)Glc
# In short: as §1
# [17] = target: Gal3S(b1-4)[Fuc(a1-3)]GlcNAc
# In short: as §1
# [18] = target: Gal3S(b1-4)[Fuc(a1-3)]GlcNAc6S
# In short: as §1
# Gal3S6S(b1-4)GlcNAc6S = target: Gal3S6S(b1-4)GlcNAc6S
# In short: as §1
# Gal6S(b1-4)GlcNAc6S = target: Gal6S(b1-4)GlcNAc6S
# In short: as §1
# GalNAc(b1-3)GalNAc = target: GalNAc(b1-3)GalNAc
# In short: as §1
# GalNAc(b1-4)Gal(b1-4)Glc = target: GalNAc(b1-4)Gal(b1-4)Glc
# In short: as §1
# GalNAc(b1-4)GlcNAc = target: GalNAc(b1-4)GlcNAc
# In short: as §1
# [19] = target: GalNAc(b1-4)GlcNAc(b1-3)GalNAc(b1-4)GlcNAc
# In short: as §1
# [20] = target: GlcA3S(b1-3)Gal(b1-4)GlcNAc(b1-3)Gal(b1-4)Glc
# In short: as §1
# [21] = target: GlcNAc(a1-4)Gal(b1-4)GlcNAc
# In short: as §1
binder,measurement,setting,value
B1,glycan array binding signal (z-score),[1],-0.257
same,glycan array binding signal (z-score),[2],-0.193
same,glycan array binding signal (z-score),[3],-0.189
same,glycan array binding signal (z-score),[4],-0.001
same,glycan array binding signal (z-score),[5],0.002
same,glycan array binding signal (z-score),[6],-0.583
same,glycan array binding signal (z-score),Fuc(a1-2)GlcNAc,8.41
same,glycan array binding signal (z-score),[7],0.046
same,glycan array binding signal (z-score),[8],-0.037
same,glycan array binding signal (z-score),Gal(a1-3)Gal(b1-4)GlcNAc,-0.169
same,glycan array binding signal (z-score),Gal(a1-6)Glc,-0.097
same,glycan array binding signal (z-score),[9],-0.279
same,glycan array binding signal (z-score),[10],0.237
same,glycan array binding signal (z-score),[11],0.164
same,glycan array binding signal (z-score),[12],-0.081
same,glycan array binding signal (z-score),[13],-0.238
same,glycan array binding signal (z-score),[14],-0.168
same,glycan array binding signal (z-score),[15],-0.123
same,glycan array binding signal (z-score),[16],1.43
same,glycan array binding signal (z-score),Gal3S(b1-4)Glc,-0.117
same,glycan array binding signal (z-score),[17],-0.194
same,glycan array binding signal (z-score),[18],-0.154
same,glycan array binding signal (z-score),Gal3S6S(b1-4)GlcNAc6S,-0.044
same,glycan array binding signal (z-score),Gal6S(b1-4)GlcNAc6S,-0.292
same,glycan array binding signal (z-score),GalNAc(b1-3)GalNAc,-0.16
same,glycan array binding signal (z-score),GalNAc(b1-4)Gal(b1-4)Glc,-0.076
same,glycan array binding signal (z-score),GalNAc(b1-4)GlcNAc,1.89
same,glycan array binding signal (z-score),[19],3.34
same,glycan array binding signal (z-score),[20],-0.136
same,glycan array binding signal (z-score),[21],2.3
